TDP1 cell CPT – growth inhibition of DT40 Tdp1-/-;hTDP1 cells with camptothecin (screen for TDP1 inhibitors); Potency, µM (doses to about 46.2 µM), for the others: top-dose activity change, negative = growth inhibition, most hits filed as inhibitors; actives 12% (n = 420,000); chicken DT40 Tdp1-/-;hTDP1 cells + 20 nM CPT, ATP luminescence, 48 h; further: potency means the concentration at half of the fitted maximal effect; nearly all actives have a fitted effect of over 55% in size
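Chicken DT40 Tdp1-/- cells stably complemented with human TDP1 were seeded at 400 cells/well in medium containing 20 nM camptothecin, exposed to pin-transferred compounds, and grown at 37 °C for at least 48 hr. Viability was read as ATP luminescence.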
HT1080NT lethal – kills 2HG-producing HT-1080-NT fibrosarcoma cells. actives 1.6% (n = 360,000). Potency, µM (doses to about 46.1 µM), for the others: top-dose activity, negative = less viability, hits mostly cytotoxic. HT-1080-NT fibrosarcoma viability, CellTiter-Glo ATP luminescence, 48 h;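 further: NT is the 2HG producing partner of a matched IDH1 knockdown line; potency means the concentration at half of the fitted maximal effect; 0% = DMSO-treated cells and -100% = media-only wells without cells; nearly all actives have a fitted effect of over 55% in size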
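Compounds were tested in concentration-response format on HT-1080-NT cells for 48 hours at 37 degrees C. Cell viability came from CellTiter-Glo luminescence; curves were classified by r2, response magnitude and activity.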
HT1080 IDH1KD tx – HT-1080 IDH1 knockdown cell toxicity (counter line) | HT-1080 IDH1 knockdown viability, ATP luminescence, 48 h | Potency, µM (doses to about 46.1 µM), for inactives: top-dose activity, negative = toxicity, hits mostly cytotoxic | actives 2% (n = 360,000) | AID 686971;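 further: potency means the concentration at half of the fitted maximal effect; 0% = DMSO wells and -100% = cell-free medium wells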
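% activity derives from luminescence (CellTiter-Glo), normalised to DMSO and no-cell wells. HT-1080-IDH1KD cells, 750/well, had 48 h compound exposure at 37 °C.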
IL-1B inflam inh – inhibitors of inflammasome signaling (IL-1 beta secretion). activity change, % at 57.5 µM. THP-1 LPS/ATP IL-1B secretion, AlphaLISA, 16 h; active compounds read low. actives 4.7% (n = 360,000); in the data active means activity change below about -50%; inconclusive means mostly about -30% to -49%
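THP-1 cells pretreated 1 hr with compounds (up to 57.5 uM final), then stimulated with LPS (250 ng/mL final) plus ATP (1.25 mM final); secreted IL-1B measured by AlphaLISA after 16 hr, decreased signal indicating inhibition.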
DT40 TDP1 no CPT – qHTS for Inhibitors of human tyrosyl-DNA phosphodiesterase 1 (TDP1): qHTS in cells in absence of CPT. DT40 Tdp1-/- hTDP1 cells, no CPT, ATP luminescence, 48 h. Potency, µM (series often up to 46.2 µM), for inactives: at the highest dose activity change, negative = growth inhibition, hits mostly inhibitors. actives 15% (n = 420,000); further: potency means the concentration at half of the fitted maximal effect; nearly all actives have a fitted effect of over 55% in size
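Chicken DT40 Tdp1-/- cells stably complemented with human TDP1 were seeded at 400 cells/well with DMSO in place of 20 nM camptothecin. After compound pinning, cells grew at least 48 hr at 37 °C; viability read by CellTiter-Glo luminescence.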
* marks the source's active call; other numbers are inactive results; [ ] = dose if it differs, or a comment. In the library only some 19% were active in any assay of this set; here they are far more common. Unless noted, the call rests on the fitted dose curve; in most records, active means well fitted curve in the direction sought with a large enough effect; inconclusive means small, poorly fitted or top-dose-only effect, or another doubt; inactive means no such curve, though single readings can be large; an effect the other way counts as inactive or inconclusive. Unless noted, on the % scale 0 is the no-effect control and ±100 the full control effect.

What do the screens show for `OCCSc1nc(N2CCOCC2)nc(N2CCOCC2)n1`?
TDP1 cell CPT: inconclusive; HT1080NT lethal: -5%; HT1080 IDH1KD tx: -3%; IL-1B inflam inh: 30; DT40 TDP1 no CPT: inconclusive

How did Cc1ccc(C(=O)NCC(c2cccnc2)N2CCc3ccccc32)cc1C (centres undefined) do in these assays?
TDP1 cell CPT: 7.3µM*; DT40 TDP1 no CPT: 15µM*

What do the screens show for `Cc1cc(C)nc(SCc2ccc(C(=O)N/N=C/c3ccccn3)cc2)n1`?
TDP1 cell CPT: inconclusive; HT1080NT lethal: -28%; HT1080 IDH1KD tx: inconclusive; IL-1B inflam inh: 121; DT40 TDP1 no CPT: 21µM*

Results for O=C(N/N=C\c1ccc([N+](=O)[O-])s1)C1COc2ccccc2O1 (centres undefined) ?
TDP1 cell CPT: 2.9µM*; HT1080NT lethal: inconclusive; HT1080 IDH1KD tx: -6%; IL-1B inflam inh: -53*; DT40 TDP1 no CPT: 5.8µM*

Results for O=C(Nc1ccccc1C(F)(F)F)C1CCN(C(=O)Cc2ccccc2)CC1 ?
TDP1 cell CPT: 4%; HT1080NT lethal: 5%; HT1080 IDH1KD tx: 8%; IL-1B inflam inh: 0; DT40 TDP1 no CPT: -1%

What do the screens show for `COc1ccc(CN2C(=O)C(C)Nc3ncnc(N4CCN(c5ccccc5)CC4)c32)cc1` (centres undefined)?
TDP1 cell CPT: inconclusive; HT1080NT lethal: -5%; HT1080 IDH1KD tx: -4%; IL-1B inflam inh: -26; DT40 TDP1 no CPT: inconclusive

How did Cc1cnc2ccc(F)cc2c1 do in these assays?
TDP1 cell CPT: -14%; HT1080NT lethal: 12%; HT1080 IDH1KD tx: 16%; IL-1B inflam inh: 0; DT40 TDP1 no CPT: inconclusive

What do the screens show for `CC(=O)N1CCc2c(sc3c2c(=O)n(CCc2ccccc2)c(=O)n3Cc2cccc(C)c2)C1`?
TDP1 cell CPT: 15µM*; DT40 TDP1 no CPT: 16µM*

Results for CCN(CC)c1ccc(C(=O)OCC(=O)NC2CCCCC2C)cc1 (centres undefined) ?
TDP1 cell CPT: 21µM*; HT1080NT lethal: 1%; HT1080 IDH1KD tx: -4%; IL-1B inflam inh: 33; DT40 TDP1 no CPT: 15µM*

Results for O=C(c1c(F)cccc1F)N(C1CCCCC1)C1CCCCC1 ?
TDP1 cell CPT: inconclusive; HT1080NT lethal: -5%; HT1080 IDH1KD tx: 1%; IL-1B inflam inh: 48; DT40 TDP1 no CPT: 18µM*

Results for Cc1ccc(S(=O)(=O)N2CC(O)CC2C(=O)O)cc1 (centres undefined) ?
TDP1 cell CPT: 1%; HT1080NT lethal: 1%; HT1080 IDH1KD tx: 13%; IL-1B inflam inh: 29; DT40 TDP1 no CPT: -1%

How did COc1ccc(CCNC(=O)c2cc3sccc3n2Cc2ccc(Cl)cc2)cc1OC do in these assays?
TDP1 cell CPT: 13µM*; DT40 TDP1 no CPT: 15µM*

What do the screens show for `COc1ccc(Cl)cc1NC(=O)C(=O)NCc1ccc(Cl)cc1`?
TDP1 cell CPT: -19%; DT40 TDP1 no CPT: -27%

How did Cn1c(=O)c2c(nc(NCCNC(=O)c3ccco3)n2Cc2ccccc2Cl)n(C)c1=O do in these assays?
TDP1 cell CPT: -27%; HT1080NT lethal: 13%; HT1080 IDH1KD tx: 1%; IL-1B inflam inh: 21; DT40 TDP1 no CPT: inconclusive

Results for Cn1c2c(c(=O)n(C)c1=O)C(NS(=O)(=O)c1ccccc1)(C(F)(F)F)C(=O)N2 (centres undefined) ?
TDP1 cell CPT: -10%; HT1080NT lethal: -1%; HT1080 IDH1KD tx: 6%; IL-1B inflam inh: 37; DT40 TDP1 no CPT: 1%

Results for Cc1cc(C)c(-c2cc(NC(=O)CSc3nncn3C)n(-c3ccccc3)n2)cc1C ?
TDP1 cell CPT: 18µM*; HT1080NT lethal: -6%; HT1080 IDH1KD tx: -23%; IL-1B inflam inh: -13; DT40 TDP1 no CPT: 21µM*

Results for O=C(NCc1ccc(C(F)(F)F)cc1)c1ccc(-c2ccc(F)c(F)c2)c2ccoc12 ?
TDP1 cell CPT: inconclusive; HT1080NT lethal: 23%; HT1080 IDH1KD tx: 17%; IL-1B inflam inh: inconclusive; DT40 TDP1 no CPT: inconclusive

How did Cc1ccc2cc(CN(Cc3ccco3)C(=O)c3ccccc3)c(=O)[nH]c2c1C do in these assays?
TDP1 cell CPT: inconclusive; HT1080NT lethal: -1%; HT1080 IDH1KD tx: 2%; IL-1B inflam inh: -7; DT40 TDP1 no CPT: inconclusive

Results for CN(C)c1ccc(C(=O)N=c2sccn2C)cc1[N+](=O)[O-] ?
TDP1 cell CPT: 16%; HT1080NT lethal: inconclusive; HT1080 IDH1KD tx: 26%; IL-1B inflam inh: inconclusive; DT40 TDP1 no CPT: 4%

How did Cc1cc(C)n(CCC(=O)N/N=C/c2ccc(O)cc2O)n1 do in these assays?
TDP1 cell CPT: inconclusive; HT1080NT lethal: -25%; HT1080 IDH1KD tx: inconclusive; IL-1B inflam inh: 98; DT40 TDP1 no CPT: 23µM*

How did CCCCCCC(=O)OCC(=O)c1ccc2c(c1)NC(=O)CO2 do in these assays?
TDP1 cell CPT: 8.2µM*; HT1080NT lethal: 2%; HT1080 IDH1KD tx: 13%; IL-1B inflam inh: -20; DT40 TDP1 no CPT: 13µM*

Results for c1cc2c(cc1CN1CCN(C3CCCCCC3)CC1)OCO2 ?
TDP1 cell CPT: -17%; HT1080NT lethal: -1%; HT1080 IDH1KD tx: -4%; IL-1B inflam inh: 2; DT40 TDP1 no CPT: -1%

Results for CCCCN(CC)CCCNC(=O)C1CCN(c2nc3ccc(CC)cc3s2)CC1 ?
TDP1 cell CPT: 12µM*; DT40 TDP1 no CPT: 13µM*

How did CCOC(=O)N1CCC(NC(=O)c2ccc3c(c2)N(Cc2ccc(F)cc2)C(=O)c2ccccc2S3=O)CC1 (centres undefined) do in these assays?
TDP1 cell CPT: 16µM*; DT40 TDP1 no CPT: inconclusive

Results for CCOC(=O)C1CCCN(C(=O)Cn2nc(C)n3nc(-c4ccccc4)cc3c2=O)C1 (centres undefined) ?
TDP1 cell CPT: 15µM*; HT1080NT lethal: -1%; HT1080 IDH1KD tx: -1%; IL-1B inflam inh: 12; DT40 TDP1 no CPT: inconclusive

How did CCn1c(N)c(C(=O)NCCOC)sc1=S do in these assays?
TDP1 cell CPT: -3%; HT1080NT lethal: 19%; HT1080 IDH1KD tx: 13%; IL-1B inflam inh: 14; DT40 TDP1 no CPT: 0%

Screens as filed in PubChem BioAssay.
